# According to PubChem BioAssay (NCI):
# About 83,000 compounds went through this panel and 20% of them were active in at least one assay; those are over-represented in the sample as a whole.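 Growth was measured after 48 h exposure to one concentration of compound in 96-well plates. Values under 10 count as active.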 A number with no mark means an inactive call. Calls of active or inactive are those of the source.
# Tested on: NCI/ADR-RES ovarian
# Test: NCI-60 one-dose screen, 48 h (100 = growth as untreated, 0 = no growth, -100 = all killed)
# Conditions: 10 µM unless noted
row,Structure (SMILES),growth
1,COc1cccc(CC(C)=C(c2ccc(OCCN(C)C)cc2)c2ccc(OCCN(C)C)cc2)c1,19%
2,N/C(=N\C(N)=N\c1nc2ccccc2s1)c1cccc(Br)c1,73.6%
3,O=C(Nc1ccc(Cl)c(Cl)c1)NS(=O)(=O)c1cnccc1Oc1ccc(F)cc1,53.3%
4,Cc1ccc(S(=O)(=O)NC(=O)n2cc(-c3ccncc3)c(-c3ccc(Cl)c(O)c3)n2)cc1,104%
5,CCN(CC)CCC(CNc1ccnc2cc(Cl)ccc12)c1ccc(Cl)cc1 (centres undefined),23.4%
6,CCN(CC)CCOc1ccc(Cl)c(C)c1,102%
7,OC(c1cc2cc(Br)ccc2c2cc(Br)ccc12)C1CCCCN1 (centres undefined),-65.1% (active)
8,CCN(CC)CCC(CNc1ccnc2cc(Cl)ccc12)c1ccccc1 (centres undefined),83.2%
9,CCCCCCCCCCCCNC(=O)[C@H]1CSC(c2cc3ccccc3s2)N1 (some centres undefined),-18.1% (active)
10,CCCCCCN1CSC(=S)N(CCCCCC)C1,89.9%
11,CC1(c2ccc(Cl)cc2)OC(=O)CC(=O)O1,106%
12,O=C(NS(=O)(=O)c1ccc2ccccc2c1)n1cc(-c2ccncc2)c(-c2ccc(Cl)c(O)c2)n1,87.6%
13,CN(C)CCOC(=O)Nc1ccccc1Cl,105%
14,Cc1c(C(=O)/C=C/c2csc3ccccc23)[n+](=O)c2ccccc2n1[O-],22.5%
15,CN(C)CCCN(c1nc(C(Cl)(Cl)Cl)ns1)c1nc(C(Cl)(Cl)Cl)ns1,48.8%
16,CC[N+](CC)=c1cc2oc3cc(N(C)C)ccc3nc-2cc1C,79.3%
17,CCN(CC)CCC(CNc1c2ccc(Cl)cc2nc2ccc(OC)cc12)c1ccccc1 (centres undefined),-1.8% (active)
18,CN1CCN(Cc2ccc(NC(=O)c3nc4ccc5[nH]ncc5c4c4c3CCC4)cc2C(F)(F)F)CC1,-40.8% (active)
19,COc1ccc(N=Cc2c(O)ccc3c2oc2cc(Cl)c(O)c(Cl)c23)cc1,84.5%
20,O=C(O)C1CCCCN1c1nc(Cl)nc(Cl)n1 (centres undefined),101%

row,Structure (SMILES),growth
1,C=CCn1c2ccccc2c2c3c(c4c5ccccc5n(CC=C)c4c21)C(=O)N(O)C3=O,2.91% (active)
2,Nc1cccc(Cl)c1N,102%
3,O=C(NS(=O)(=O)c1ccccc1)n1cc(-c2ccncc2)c(-c2ccc(Cl)c(O)c2)n1,102%
4,Cc1csc(NC(c2ccc(Br)cc2)c2c(C)nc3ccccn23)n1 (centres undefined),95.4%
5,O=S(=O)(c1ccc(OCCO)cc1)c1ccc(OCCO)cc1,103%
6,COc1cc(-c2nn(C(=O)NS(=O)(=O)c3ccccc3)cc2-c2ccncc2)ccc1Cl,82.3%
7,N=c1ccc2nc3ccc(N)cc3sc-2c1,9.73% (active)
8,Cc1ccc(Cc2c(C=O)nc(N)[nH]c2=O)c2ccccc12,103%
9,CCN(CC)CCCC(C)Nc1c2ccc(Cl)cc2nc2cc(OC)c(OC)cc12 (centres undefined),28.8%
10,CCCCCCCCCCCCNC(=O)[C@H]1CSC(c2ccsc2)N1 (some centres undefined),-61.5% (active)
11,CC(C)(C)NCCC(O)c1cc2c(Cl)cc(Cl)cc2c2cc(C(F)(F)F)ccc12 (centres undefined),-80% (active)
12,COc1cc2c(cc1O)CCN1C[C@@H](CC(C)C)[C@@H](O)C[C@@H]21,98.2%
13,Nc1ccc(C(=O)CSc2nc3ccccc3[nH]2)cc1,99.3%
14,CCCC(=O)Oc1ccc(/C(=C(\C)c2ccccc2)c2ccc(OCCN(CC)CC)cc2)cc1,86.7%
15,C/C=C(\C)C(C(=O)NC1CCCCC1)N(C(=O)C1CCc2cc(F)ccc2O1)c1ccc(Cl)cc1 (centres undefined),97.2%
16,Cn1ccc(=O)c(S(N)(=O)=O)c1,94.8%
17,O=c1[nH]c(NCc2ccccc2)nc2nc(Nc3ccc(NC(=S)Nc4ccccc4)cc3)nc(-c3ccc(O)cc3O)c12,106%
18,COc1ccc(-n2c(-c3ccccc3)c(-c3ccccc3)c3c(SCC(=O)N/N=C/c4ccc(Cl)cc4)ncnc32)cc1,87.1%
19,COc1ccc(S(=O)(=O)NCCCNc2nccc(-c3c(-c4cccc([N+](=O)[O-])c4)nc4sccn34)n2)cc1,22.9%
